PubChem BioAssay (NCATS)
Results filed as inconclusive are left out. Calls of active or inactive are those of the source. Calls come from the whole dose curve; as a rule, active = well fitted curve in the direction sought with a large enough effect; inconclusive = small, poorly fitted or top-dose-only effect, or another doubt; inactive = no such curve, though single readings can be large; an effect the other way counts as inactive or inconclusive.

Key:
[1] = P-glycoprotein substrates identified in KB-8-5-11 adenocarcinoma cell line, qHTS therapeutic library screen (AID 1346987); settings: outcome: dose series up to 44.5 µM; note: series mostly up to about 44 µM; nearly all actives have a fitted effect of over 65% in size
How it was run: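 KB-8-5-11: colchicine-selected sub-line of KB-3-1 over-expressing P-gp; assay medium lacked colchicine. 72 h drug exposure at 37 degree C, CellTiter-Glo.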

[2] = NS1 protein of Zika virus - qHTS assay to identify small molecule inhibitors in human HEK 293 cells (AID 1347053); note: series mostly up to about 46 µM; nearly all actives have a fitted effect of over 55% in size
How it was run: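 HEK 293; 20 h pre-culture, 37 C/5% CO2; cpd 1 h pre-infection; ZIKV MR766, MOI = 0.5, 24 h, 37 C; TR-FRET NS1 readout (two anti-NS1 Abs); norm. to no-virus vs infected.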

[3] = qHTS of pediatric cancer cell lines to identify multiple opportunities for drug repurposing: Primary screen for TC32 cells (AID 1347089); note: nearly all actives have a fitted effect of over 60% in size
How it was run: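 Luminescent CellTiter-Glo read-out of metabolically active TC32 cells after 48 h compound exposure. Primary: MIPE 11-point, 0.78 nM–46 µM; NPC 8-point, 0.59 nM–46 µM. Confirmatory: 11-point dilutions.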

[4] = qHTS of pediatric cancer cell lines to identify multiple opportunities for drug repurposing: Primary screen for DAOY cells (AID 1347090); note: series mostly up to about 46 µM; nearly all actives have a fitted effect of over 55% in size
How it was run: (§1)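 Viability measured as metabolically active cells via CellTiter-Glo luminescence following 48 hours of compound exposure, 11-point dilutions in confirmatory testing. 500-1,000 cells/well plated 5 hours before dosing; controls were DMSO and 2.3 µM bortezomib.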

[5] = qHTS of pediatric cancer cell lines to identify multiple opportunities for drug repurposing: Primary screen for SJ-GBM2 cells (AID 1347091)
How it was run: as §1

[6] = qHTS of pediatric cancer cell lines to identify multiple opportunities for drug repurposing: Primary screen for A673 cells (AID 1347092); note: nearly all actives have a fitted effect of over 45% in size
How it was run: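 A673 cells (500-1,000 cells/well in growth media) were pre-incubated 5 h at 37 degrees C, then exposed to compounds for 48 h. Viability was read as CellTiter-Glo luminescence; concentration-response curves came directly from the primary screen.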

[7] = qHTS of pediatric cancer cell lines to identify multiple opportunities for drug repurposing: Primary screen for SK-N-MC cells (AID 1347093); note: series mostly up to about 46 µM
How it was run: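 Metabolically active cells were quantified by ATP-dependent luminescence (CellTiter-Glo, 15 min at room temperature) following 48 h treatment. Cells had been plated at 500-1,000 per well and settled for 5 h beforehand.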

[8] = qHTS of pediatric cancer cell lines to identify multiple opportunities for drug repurposing: Primary screen for BT-37 cells (AID 1347094); note: series mostly up to about 57 µM
How it was run: (§2)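 Cells seeded at 500-1,000 cells/well in growth media, rested 5 hours at 37 degrees C, 5% CO2, then dosed; MIPE compounds at 11-point (from 0.78 nM) and NPC at 8-point (from 0.59 nM) final concentrations. Viability by CellTiter-Glo luminescence after 48 hours.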

[9] = qHTS of pediatric cancer cell lines to identify multiple opportunities for drug repurposing: Primary screen for NB-EBc1 cells (AID 1347095)
How it was run: as §2

Measured: Potency

NNC(=O)CP(=O)(c1ccccc1)c1ccccc1
inactive: [1] | [2] | [3] | [4] | [5] | [6] | [7] | [8] | [9]

NS(=O)(=O)c1cc(C2(O)NC(=O)c3ccccc32)ccc1Cl (centres undefined)
inactive: [1] | [2] | [3] | [4] | [5] | [6] | [7] | [8] | [9]

C/C=C1\[C@H]2C=C(C)C[C@]1(N)c1ccc(=O)[nH]c1C2
inactive: [1] | [2] | [3] | [4] | [5] | [6] | [7] | [8] | [9]

C=CCOc1ccccc1OCC(O)CNC(C)C (centres undefined)
inactive: [1] | [2] | [3] | [4] | [5] | [6] | [7] | [8] | [9]

CCOC(=O)[C@H](CCc1ccccc1)N[C@@H](C)C(=O)N1Cc2cc(OC)c(OC)cc2C[C@H]1C(=O)O
inactive: [1] | [2] | [3] | [4] | [5] | [6] | [7] | [8] | [9]

COc1nccnc1NS(=O)(=O)c1ccc(N)cc1
inactive: [1] | [2] | [3] | [4] | [5] | [6] | [7] | [8] | [9]

CCOc1cc(NC(C)=O)ccc1C(=O)OC
inactive: [1] | [2] | [3] | [4] | [5] | [6] | [7] | [8] | [9]

NS(=O)(=O)c1ccc(NC(=O)CCC(=O)O)cc1
inactive: [1] | [2] | [3] | [4] | [5] | [6] | [7] | [8] | [9]

Cc1cccc(C(=O)O)c1O
inactive: [1] | [2] | [3] | [4] | [5] | [6] | [7] | [8] | [9]

C[N+](C)(C)CC[N+]1(C)Cc2c(Cl)c(Cl)c(Cl)c(Cl)c2C1
inactive: [1] | [2] | [3] | [4] | [5] | [6] | [7] | [8] | [9]

Cn1c([N+](=O)[O-])cnc1COC(N)=O
inactive: [1] | [2] | [3] | [4] | [5] | [6] | [7] | [8] | [9]

CC(=O)N[C@@H](Cc1ccc(O)cc1)C(=O)O
inactive: [1] | [2] | [3] | [4] | [5] | [6] | [7] | [8] | [9]

CC(=O)OCC(=O)[C@@]1(O)CC[C@H]2[C@@H]3CCC4=CC(=O)C=C[C@]4(C)[C@@]3(F)[C@@H](O)C[C@@]21C
inactive: [1] | [2] | [3] | [4] | [5] | [6] | [7] | [8] | [9]

Nc1ccc(S(=O)(=O)c2ccc(N)cc2)cc1
inactive: [1] | [2] | [3] | [4] | [5] | [6] | [7] | [8] | [9]

C=CCNC(N)=S
inactive: [1] | [2] | [3] | [4] | [5] | [6] | [7] | [8] | [9]

COCC(=O)Nc1c(I)c(C(=O)NCC(O)CO)c(I)c(C(=O)N(C)CC(O)CO)c1I (centres undefined)
inactive: [1] | [2] | [3] | [4] | [5] | [6] | [7] | [8] | [9]

CCCCCC(C)N (centres undefined)
inactive: [1] | [2] | [3] | [4] | [5] | [6] | [7] | [8] | [9]

O=C1C(c2[nH]c3ccccc3c2O)=Nc2ccccc21
inactive: [1] | [2] | [3] | [4] | [5] | [6] | [7] | [8] | [9]

Cc1ccc(S(=O)(=O)NC(=O)NC2CCCCCCC2)cc1
inactive: [1] | [2] | [3] | [4] | [5] | [6] | [7] | [8] | [9]

CC(=O)Oc1cccc(O)c1
inactive: [1] | [2] | [3] | [4] | [5] | [6] | [7] | [8] | [9]

CCS(=O)(=O)CCn1c([N+](=O)[O-])cnc1C
inactive: [1] | [2] | [3] | [4] | [5] | [6] | [7] | [8] | [9]

CCOC(=O)c1cccnc1
inactive: [1] | [2] | [3] | [4] | [5] | [6] | [7] | [8] | [9]

Cc1ccsc1/C=C/C1=NCCCN1C
inactive: [1] | [2] | [3] | [4] | [5] | [6] | [7] | [8] | [9]

C=CCSCC1Nc2cc(Cl)c(S(N)(=O)=O)cc2S(=O)(=O)N1 (centres undefined)
inactive: [1] | [2] | [3] | [4] | [5] | [6] | [7] | [8] | [9]

Cc1ccc(S(=O)(=O)NC(=O)NC2CCCCC2)cc1
inactive: [1] | [2] | [3] | [4] | [5] | [6] | [7] | [8] | [9]

O=C(O)/C=C/c1ccc(Cn2ccnc2)cc1
inactive: [1] | [2] | [3] | [4] | [5] | [6] | [7] | [8] | [9]

CCC(C)(CN(C)C)OC(=O)c1ccccc1 (centres undefined)
inactive: [1] | [2] | [3] | [4] | [5] | [6] | [7] | [8] | [9]

O=C(O)c1ccc(OCCCOc2ccc(C(=O)O)cc2)cc1
inactive: [1] | [2] | [3] | [4] | [5] | [6] | [7] | [8] | [9]

CCN(CC)S(=O)(=O)c1ccc(C(=O)O)cc1
inactive: [1] | [2] | [3] | [4] | [5] | [6] | [7] | [8] | [9]

C=CCN1C[C@H](C(=O)N(CCCN(C)C)C(=O)NCC)C[C@@H]2c3cccc4[nH]cc(c34)C[C@H]21
inactive: [1] | [2] | [3] | [4] | [5] | [6] | [7] | [8] | [9]

NC(=O)CC[C@@H](N)C(=O)O
inactive: [1] | [2] | [3] | [4] | [5] | [6] | [7] | [8] | [9]

Cc1cc(C)c(NC(=O)CN(CC(=O)O)CC(=O)O)c(C)c1Br
inactive: [1] | [2] | [3] | [4] | [5] | [6] | [7] | [8] | [9]

O=C(O)[C@@H]1[C@H]2C[C@H]3c4[nH]c5ccccc5c4CCN3C[C@@H]2CC[C@@H]1O
inactive: [1] | [2] | [3] | [4] | [5] | [6] | [7] | [8] | [9]

O=C(NCC(O)CO)c1c(I)c(C(=O)NCC(O)CO)c(I)c(N(CCO)C(=O)CO)c1I (centres undefined)
inactive: [1] | [2] | [3] | [4] | [5] | [6] | [7] | [8] | [9]

Cc1c(I)c(=O)n(-c2ccccc2)n1C
inactive: [1] | [2] | [3] | [4] | [5] | [6] | [7] | [8] | [9]

COc1ccc(C(=O)NCc2ccc(OCCN(C)C)cc2)cc1OC
inactive: [1] | [2] | [3] | [4] | [5] | [6] | [7] | [8] | [9]

C[N+](C)(C)CC(O)CC(=O)[O-] (centres undefined)
inactive: [1] | [2] | [3] | [4] | [5] | [6] | [7] | [8] | [9]

CC1(C)S[C@@H]2[C@H](N=CN3CCCCCC3)C(=O)N2[C@H]1C(=O)O
inactive: [1] | [2] | [3] | [4] | [5] | [6] | [7] | [8] | [9]

CCCCCCCC(=O)OCC(O)CO (centres undefined)
inactive: [1] | [2] | [3] | [4] | [5] | [6] | [7] | [8] | [9]

FC(F)(F)C(Cl)Br (centres undefined)
inactive: [1] | [2] | [3] | [4] | [5] | [6] | [7] | [8] | [9]

Cc1ccccc1N=Nc1ccc(N=Nc2c(O)ccc3ccccc23)c(C)c1
inactive: [1] | [2] | [3] | [4] | [5] | [6] | [7] | [8] | [9]

CCN(CC)C(=O)c1cccc(C)c1
inactive: [1] | [2] | [3] | [4] | [5] | [6] | [7] | [8] | [9]

Cc1ccc(C(C)C)c(O)c1
inactive: [1] | [2] | [3] | [4] | [5] | [6] | [7] | [8] | [9]

CN[C@@H]1[C@H](O)[C@H](NC)[C@H]2O[C@@]3(O)C(=O)C[C@@H](C)O[C@H]3O[C@@H]2[C@H]1O
inactive: [1] | [2] | [3] | [4] | [5] | [6] | [7] | [8] | [9]

CCCCCC(N)=O
inactive: [1] | [2] | [3] | [4] | [5] | [6] | [7] | [8] | [9]

CC1CC(OC(=O)c2ccccc2O)CC(C)(C)C1 (centres undefined)
inactive: [1] | [2] | [3] | [4] | [5] | [6] | [7] | [8] | [9]

CCCCCCCCCCCCCCCCCCO
inactive: [1] | [2] | [3] | [4] | [5] | [6] | [7] | [8] | [9]

NC(=O)NS(=O)(=O)c1ccc(N)cc1
inactive: [1] | [2] | [3] | [4] | [5] | [6] | [7] | [8] | [9]

O=C(O)CNC(=O)c1ccccc1I
inactive: [1] | [2] | [3] | [4] | [5] | [6] | [7] | [8] | [9]

CCCCC1(COC(=O)CCC(=O)O)C(=O)N(c2ccccc2)N(c2ccccc2)C1=O
inactive: [1] | [2] | [3] | [4] | [5] | [6] | [7] | [8] | [9]

CC(=O)NCc1c(I)c(NC(C)=O)c(I)c(C(=O)O)c1I
inactive: [1] | [2] | [3] | [4] | [5] | [6] | [7] | [8] | [9]
